Measured values reported in the supplement of paper PMC10849652.
Targets with a hit are over-represented here; the source holds about 7,900 in all. About 0.6% of all pairs of compound and target were hits. Values without a mark were called inactive.

Experiments:
Experiment in all cases: log2 fold change, soluble protein after heating vs DMSO (PISA); higher = thermal stabilisation; K562 cells, 10 uM, 30 min; active = over 0.2 and 3.5 SD of the protein, either way, in both replicates (recomputed)
[1] = compound: C1COCCN1CCN2C3=CC=CC=C3N=C2NC(=O)C4=CC(=CC=C4)[N+](=O)[O-] [IRAK-1-4 Inhibitor I]
In short: (§1)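 K562 cells at 2×10^6 cells/mL were given 10 μM compound for 30 min. Aliquots then went through 3 min of heating across 48°C-58°C, were pooled, and were extracted in PBS with 0.5% NP-40 at 4°C, and the supernatant after 21,000xg for 90 min was quantified by TMTpro 16plex LC-MS/MS with channel sums equalised. Thermal stability relative to control samples, from duplicates, is given as log2 fold change.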

[2] = compound: C=CC(=O)N1CCC[C@@H](n2nc(-c3ccc(Oc4ccccc4)cc3)c3c(N)ncnc32)C1 [ibrutinib]
In short: as §1

[3] = compound: CC(=O)c1cnc2ccc(-c3cc(Cl)c(O)c(Cl)c3)nc2c1N[C@H]1CC[C@H](CN(C)C)CC1
In short: as §1

[4] = compound: CC(C)(C)Cn1c(N)nc2ccc(-c3[nH]c(C(C)(C)C)nc3-c3ccc(F)cc3)nc21 [ralimetinib]
In short: as §1

[5] = compound: CC(C)(O)CC(=O)NCCn1ccc2ncnc(Nc3ccc(Oc4cccc(C(F)(F)F)c4)c(Cl)c3)c21
In short: as §1

[6] = compound: CC(C)C1=C2N=C(C=C(N2N=C1)NCC3=CC=CC=C3)NCCCCCCN
In short: as §1

[7] = compound: CC(C)C[C@@H](C=O)NC(=O)[C@H](CC(C)C)NC(=O)[C@H](CC(C)C)NC(=O)OCc1ccccc1
In short: as §1

[8] = compound: CC(C)N(C[C@H]1O[C@@H](n2cnc3c(N)ncnc32)[C@H](O)[C@@H]1O)[C@H]1C[C@@H](CCc2nc3cc(C(C)(C)C)ccc3[nH]2)C1 [pinometostat]
In short: as §1

[9] = compound: CC1=C(C(CC(=O)N1)C2=CC=C(C=C2)C(F)(F)F)C(=O)NC3=C(C=C4C(=C3)C=NN4)F
In short: as §1

[10] = compound: CC1=C(C2=C(C=C1)C(=O)C3=CC=CC=C3N2CCCN)C
In short: as §1

UniProt P29084, sequence (P29084 whole entry, looked up): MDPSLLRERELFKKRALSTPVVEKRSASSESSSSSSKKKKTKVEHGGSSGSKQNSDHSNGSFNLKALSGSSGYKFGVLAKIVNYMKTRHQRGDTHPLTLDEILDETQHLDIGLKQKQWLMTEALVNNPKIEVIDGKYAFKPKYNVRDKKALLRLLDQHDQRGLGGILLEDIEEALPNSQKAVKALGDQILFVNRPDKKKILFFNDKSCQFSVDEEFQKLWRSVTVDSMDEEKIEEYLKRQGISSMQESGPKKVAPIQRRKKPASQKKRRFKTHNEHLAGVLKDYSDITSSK
UniProt Q53T59, sequence (Q53T59 whole entry, looked up): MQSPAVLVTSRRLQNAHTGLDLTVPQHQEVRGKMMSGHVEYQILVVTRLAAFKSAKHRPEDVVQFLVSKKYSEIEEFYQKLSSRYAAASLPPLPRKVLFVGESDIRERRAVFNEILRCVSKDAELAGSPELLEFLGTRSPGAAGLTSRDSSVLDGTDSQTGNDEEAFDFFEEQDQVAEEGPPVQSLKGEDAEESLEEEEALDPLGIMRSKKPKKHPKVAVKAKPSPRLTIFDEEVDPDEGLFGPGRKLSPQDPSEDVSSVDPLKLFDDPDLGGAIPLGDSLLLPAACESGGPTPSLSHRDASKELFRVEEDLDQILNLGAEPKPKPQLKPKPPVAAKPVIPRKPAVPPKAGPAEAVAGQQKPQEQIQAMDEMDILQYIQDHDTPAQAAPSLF
UniProt Q9UKD1, sequence (Q9UKD1 whole entry, looked up): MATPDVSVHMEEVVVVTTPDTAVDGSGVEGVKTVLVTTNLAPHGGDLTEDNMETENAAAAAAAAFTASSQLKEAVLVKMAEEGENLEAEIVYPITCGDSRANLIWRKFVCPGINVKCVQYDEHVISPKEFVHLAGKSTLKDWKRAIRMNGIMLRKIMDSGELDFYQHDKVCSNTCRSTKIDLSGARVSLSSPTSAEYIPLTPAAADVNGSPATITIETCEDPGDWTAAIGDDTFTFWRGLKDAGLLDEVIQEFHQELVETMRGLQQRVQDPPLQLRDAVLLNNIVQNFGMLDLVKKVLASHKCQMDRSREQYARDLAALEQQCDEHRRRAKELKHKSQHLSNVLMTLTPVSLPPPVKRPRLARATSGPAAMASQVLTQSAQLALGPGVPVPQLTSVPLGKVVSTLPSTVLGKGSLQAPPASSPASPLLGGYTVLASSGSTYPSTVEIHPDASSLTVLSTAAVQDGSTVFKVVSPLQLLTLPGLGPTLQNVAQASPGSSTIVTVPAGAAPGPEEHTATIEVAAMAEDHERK
UniProt P62879, sequence (P62879 whole entry, looked up): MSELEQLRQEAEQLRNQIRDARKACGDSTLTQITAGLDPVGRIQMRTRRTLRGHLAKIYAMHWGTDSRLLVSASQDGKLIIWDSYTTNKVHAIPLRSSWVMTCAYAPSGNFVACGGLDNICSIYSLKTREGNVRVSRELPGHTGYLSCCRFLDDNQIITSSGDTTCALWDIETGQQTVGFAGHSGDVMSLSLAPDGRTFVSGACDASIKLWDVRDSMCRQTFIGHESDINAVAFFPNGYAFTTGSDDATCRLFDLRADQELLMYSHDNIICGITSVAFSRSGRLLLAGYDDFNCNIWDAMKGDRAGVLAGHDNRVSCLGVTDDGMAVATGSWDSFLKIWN
UniProt O43824, sequence (O43824 whole entry, looked up): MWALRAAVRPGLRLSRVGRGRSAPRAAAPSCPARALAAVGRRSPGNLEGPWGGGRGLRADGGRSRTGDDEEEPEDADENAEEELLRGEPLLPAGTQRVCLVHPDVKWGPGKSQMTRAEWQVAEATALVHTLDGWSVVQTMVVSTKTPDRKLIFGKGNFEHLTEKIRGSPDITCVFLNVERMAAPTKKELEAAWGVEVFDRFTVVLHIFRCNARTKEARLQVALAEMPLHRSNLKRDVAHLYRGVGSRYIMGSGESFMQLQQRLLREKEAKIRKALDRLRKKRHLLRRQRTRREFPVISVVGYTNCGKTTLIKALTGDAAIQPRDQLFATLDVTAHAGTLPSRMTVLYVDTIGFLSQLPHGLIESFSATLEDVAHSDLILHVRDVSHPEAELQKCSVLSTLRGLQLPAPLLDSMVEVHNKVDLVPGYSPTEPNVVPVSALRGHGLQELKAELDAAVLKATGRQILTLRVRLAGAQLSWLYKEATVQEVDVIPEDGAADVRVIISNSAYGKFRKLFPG
UniProt Q9BTY2, sequence (Q9BTY2 whole entry, looked up): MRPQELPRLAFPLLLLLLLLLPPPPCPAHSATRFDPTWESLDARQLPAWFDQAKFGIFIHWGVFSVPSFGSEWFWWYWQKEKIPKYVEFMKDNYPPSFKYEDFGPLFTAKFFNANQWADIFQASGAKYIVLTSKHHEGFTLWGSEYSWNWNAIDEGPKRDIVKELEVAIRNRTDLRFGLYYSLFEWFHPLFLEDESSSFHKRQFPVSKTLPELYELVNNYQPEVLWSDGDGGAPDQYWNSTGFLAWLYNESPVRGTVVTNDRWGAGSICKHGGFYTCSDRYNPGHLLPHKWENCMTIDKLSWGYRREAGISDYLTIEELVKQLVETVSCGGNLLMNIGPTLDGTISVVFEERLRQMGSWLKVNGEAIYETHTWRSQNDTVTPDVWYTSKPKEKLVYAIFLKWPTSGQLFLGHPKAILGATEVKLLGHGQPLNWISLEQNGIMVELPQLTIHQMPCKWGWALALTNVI
UniProt P09105, sequence (P09105 whole entry, looked up): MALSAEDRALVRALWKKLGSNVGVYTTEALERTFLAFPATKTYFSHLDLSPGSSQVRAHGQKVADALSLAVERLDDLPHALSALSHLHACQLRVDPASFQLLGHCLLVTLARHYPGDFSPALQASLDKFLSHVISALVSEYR
UniProt P52789, sequence (P52789 whole entry, looked up): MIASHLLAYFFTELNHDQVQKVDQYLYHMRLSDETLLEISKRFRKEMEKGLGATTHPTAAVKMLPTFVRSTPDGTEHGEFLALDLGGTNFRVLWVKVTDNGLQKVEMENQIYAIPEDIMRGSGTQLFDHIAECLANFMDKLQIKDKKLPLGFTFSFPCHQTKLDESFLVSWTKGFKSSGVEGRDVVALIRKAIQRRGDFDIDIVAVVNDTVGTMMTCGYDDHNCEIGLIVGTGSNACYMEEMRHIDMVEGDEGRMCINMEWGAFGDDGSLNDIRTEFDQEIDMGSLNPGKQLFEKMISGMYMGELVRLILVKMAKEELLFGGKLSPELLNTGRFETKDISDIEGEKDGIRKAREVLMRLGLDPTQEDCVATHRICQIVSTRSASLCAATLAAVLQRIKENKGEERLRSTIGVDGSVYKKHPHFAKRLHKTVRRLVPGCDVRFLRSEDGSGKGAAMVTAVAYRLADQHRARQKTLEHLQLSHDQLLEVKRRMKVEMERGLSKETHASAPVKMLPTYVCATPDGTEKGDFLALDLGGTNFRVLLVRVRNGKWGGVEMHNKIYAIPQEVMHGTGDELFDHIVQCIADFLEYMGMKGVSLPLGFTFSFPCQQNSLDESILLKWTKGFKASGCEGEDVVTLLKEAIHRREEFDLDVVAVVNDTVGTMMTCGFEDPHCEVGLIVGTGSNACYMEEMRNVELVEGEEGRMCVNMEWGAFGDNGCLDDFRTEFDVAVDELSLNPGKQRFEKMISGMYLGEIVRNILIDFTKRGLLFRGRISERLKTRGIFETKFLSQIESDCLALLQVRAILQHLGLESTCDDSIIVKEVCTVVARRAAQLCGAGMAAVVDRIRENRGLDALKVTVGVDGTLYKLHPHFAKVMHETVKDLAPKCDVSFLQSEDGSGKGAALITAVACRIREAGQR
UniProt P52655, sequence (P52655 whole entry, looked up): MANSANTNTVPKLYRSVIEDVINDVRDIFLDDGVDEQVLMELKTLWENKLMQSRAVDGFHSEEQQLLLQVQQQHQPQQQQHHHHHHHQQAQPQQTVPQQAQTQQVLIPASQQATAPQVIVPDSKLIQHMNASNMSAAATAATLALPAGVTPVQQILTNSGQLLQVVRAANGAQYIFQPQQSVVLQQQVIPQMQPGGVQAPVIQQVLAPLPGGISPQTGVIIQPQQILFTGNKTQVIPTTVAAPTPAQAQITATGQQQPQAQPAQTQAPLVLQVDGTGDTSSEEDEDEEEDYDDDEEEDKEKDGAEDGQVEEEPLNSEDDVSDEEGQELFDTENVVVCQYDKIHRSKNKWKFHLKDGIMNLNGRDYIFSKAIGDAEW
UniProt P0C0S5, sequence (P0C0S5 whole entry, looked up): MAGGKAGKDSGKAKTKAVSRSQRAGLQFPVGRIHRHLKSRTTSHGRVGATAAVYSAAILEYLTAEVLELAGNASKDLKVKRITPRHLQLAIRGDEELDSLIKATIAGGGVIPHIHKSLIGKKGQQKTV
UniProt Q00688, sequence (Q00688 whole entry, looked up): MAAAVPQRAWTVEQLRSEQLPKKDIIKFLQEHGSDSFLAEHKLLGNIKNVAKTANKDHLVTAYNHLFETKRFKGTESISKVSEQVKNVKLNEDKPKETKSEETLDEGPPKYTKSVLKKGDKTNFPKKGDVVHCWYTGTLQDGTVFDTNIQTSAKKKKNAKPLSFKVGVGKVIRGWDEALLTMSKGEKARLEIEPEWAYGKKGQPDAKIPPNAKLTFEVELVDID
UniProt Q9BYC5, sequence (Q9BYC5 whole entry, looked up): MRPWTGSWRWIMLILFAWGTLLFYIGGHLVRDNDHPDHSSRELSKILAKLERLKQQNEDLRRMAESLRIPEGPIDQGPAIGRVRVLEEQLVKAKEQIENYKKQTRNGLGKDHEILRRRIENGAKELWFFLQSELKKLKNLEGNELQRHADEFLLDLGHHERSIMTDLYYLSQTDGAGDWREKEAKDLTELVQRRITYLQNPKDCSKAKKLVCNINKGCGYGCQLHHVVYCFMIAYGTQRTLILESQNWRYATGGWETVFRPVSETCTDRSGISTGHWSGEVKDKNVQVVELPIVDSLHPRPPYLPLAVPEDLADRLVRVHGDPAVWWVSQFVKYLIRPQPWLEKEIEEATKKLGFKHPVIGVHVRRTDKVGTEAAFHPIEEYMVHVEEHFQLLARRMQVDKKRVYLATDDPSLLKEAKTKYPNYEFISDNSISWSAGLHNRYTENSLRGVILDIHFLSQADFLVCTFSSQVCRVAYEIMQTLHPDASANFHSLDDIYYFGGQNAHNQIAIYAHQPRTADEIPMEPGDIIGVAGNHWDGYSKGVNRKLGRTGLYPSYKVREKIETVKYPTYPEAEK

Target | log2 fold change [1] | log2 fold change [2] | log2 fold change [3] | log2 fold change [4] | log2 fold change [5] | log2 fold change [6] | log2 fold change [7] | log2 fold change [8] | log2 fold change [9] | log2 fold change [10]
GABARAPL1 isoform 2 (UniProt Q9H0R8) | 0.031 | -0.057 | -0.065 | -0.003 | -0.024 | -0.369 (active) | 0.092 | -0.044 | -0.047 | 0.023
GMEB2 (UniProt Q9UKD1) | -0.021 | 0.061 | -0.022 | 0.018 | -0.158 | 0.006 | -0.128 | 0.145 | 0.004 | -0.367 (active)
HDAC1 (UniProt Q13547) | -0.033 | -0.052 | 0.056 | 0.02 | -0.021 | -0.009 | -0.067 | 0.03 | 0.003 | 0.023
GLUD2 (UniProt P49448) | 0.025 | 0.045 | 0.113 | 0 | 0.098 | -0.041 | 0.014 | -0.013 | -0.098 | 0.127
FNTB (UniProt P49356) | 0.017 | 0.309 | -0.028 | -0.016 | -0.025 | 0.074 | -0.033 | -0.003 | -0.146 | -0.087
GNB2 (UniProt P62879) | -0.021 | 0.003 | -0.013 | 0.016 | 0.013 | 0.022 | -0.025 | 0.016 | -0.034 | 0.076
GGA2 (UniProt Q9UJY4) | 0.007 | -0.05 | -0.006 | -0.153 | -0.048 | -0.169 | 0.068 | -0.038 | -0.04 | 0.032
GNL1 (UniProt P36915) | 0.07 | 0.037 | 0.046 | 0.011 | -0.063 | -0.03 | -0.014 | -0.006 | -0.037 | -0.086
HBQ1 (UniProt P09105) | 0.003 | 0.016 | 0.01 | -0.034 | -0.078 | 0.095 | -0.102 | 0.004 | 0.027 | 0.147
IFRD1 (UniProt O00458) | 0.033 | 0.058 | 0.203 | -0.014 | -0.002 | -0.035 | 0.168 | -0.029 | -0.095 | -1.05 (active)
FBXO7 (UniProt Q9Y3I1) | -0.008 | 0.036 | -0.024 | -0.005 | -0.068 | 0.001 | -0.013 | 0.042 | -0.021 | 0.044
FKBP3 (UniProt Q00688) | 0.01 | 0.009 | 0.016 | 0.001 | -0.028 | 0.023 | -0.014 | -0.057 | -0.033 | -0.004
GPKOW (UniProt Q92917) | -0.016 | -0.005 | -0.172 | -0.08 | -0.026 | -0.184 | 0.006 | 0.047 | -0.034 | 0.056
FUBP3 (UniProt Q96I24) | -0.002 | -0.002 | -0.054 | 0.023 | -0.083 | 0.15 | 0.036 | -0.017 | -0.022 | 0.387 (active)
GCLM (UniProt P48507) | -0.065 | -0.038 | 0.106 | 0.002 | -0.104 | -0.034 | 0.02 | 0.049 | -0.078 | -0.023
HK2 (UniProt P52789) | -0.007 | -0.01 | -0.096 | -0.037 | -0.046 | 0.096 | -0.022 | -0.001 | 0.063 | 0.034
FUT8 (UniProt Q9BYC5) | -0.02 | 0.064 | -0.098 | -0.087 | 0.019 | -0.133 | 0.053 | 0.065 | 0.105 | 0.077
GTF2E2 (UniProt P29084) | -0.041 | -0.008 | -0.104 | -0.012 | -0.033 | -0.137 | 0.075 | 0.056 | 0.001 | 0.056
HS1BP3 (UniProt Q53T59) | 0.004 | -0.029 | -0.117 | 0.038 | -0.059 | -0.038 | 0.086 | -0.002 | 0.004 | 
ICMT (UniProt O60725) | 0.039 | 0.182 | 0.248 | 0.163 | -0.032 | -0.472 (active) | -0.051 | -0.02 | -0.171 | 0.147
GUSB (UniProt P08236) | 0.037 | -0.016 | -0.075 | -0.013 | 0.011 | 0.025 | -0.005 | -0.032 | 0.174 | -0.077
GALK1 isoform 2 (UniProt P51570) | 0.046 | 0.024 | 0.018 | 0.081 | -0.081 | -0.004 | -0.121 | 0.041 | 0.023 | -0.018
H2AZ1 (UniProt P0C0S5) | -0.115 | 0.087 | -0.125 | 0.247 | 0.031 | -0.022 | 0.244 | 0.268 | 0.022 | 1.74 (active)
ICAM1 (UniProt P05362) | 0.056 | 0.042 | -0.039 | -0.02 | 0.002 | 0.157 | -0.001 | -0.009 | -0.028 | 0.045
HOOK3 (UniProt Q86VS8) | 0.003 | -0.057 | -0.018 | 0.033 | -0.109 | -0.138 | 0.056 | 0.024 | 0.008 | 0.02
GTPBP6 (UniProt O43824) | -0.043 | -0.081 | 0.028 | 0.039 | 0.111 | 0.204 | 0.024 | 0.062 | 0.112 | 0.013
GTF2B (UniProt Q00403) | -0.063 | -0.064 | -0.023 | 0.044 | -0.215 | -0.125 | 0.068 | 0 | -0.026 | 0.07
GGT7 (UniProt Q9UJ14) | 0.04 | 0.038 | 0.02 | -0.046 | 0.015 | 0.095 | 0.001 | -0.005 | -0.015 | -0.031
GTF2A1 (UniProt P52655) | 0.068 | 0.03 | 0.013 | -0.142 | -0.106 | 0.022 | -0.06 | 0.035 | 0.014 | -0.415 (active)
FUCA2 (UniProt Q9BTY2) | -0.078 | 0.043 | -0.056 | 0.019 | 0.026 | -0.09 | -0.004 | 0.036 | -0.036 | -0.12
